High-throughput results from PubChem BioAssay.
Sampled rows, rich in hits. Any-hit rate of the full collection: about 19%.
HT1080-NT tox = kills 2HG-producing HT-1080-NT fibrosarcoma cells | HT-1080-NT fibrosarcoma viability, CellTiter-Glo ATP luminescence, 48 h | Potency, µM (top dose mostly 46.1 µM), actives largely listed as cytotoxic | 360,000 tested, 1.6% active;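 also: NT is the 2HG producing partner of a matched IDH1 knockdown line; nearly all actives have a fitted effect of over 55% in size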
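Toxicity toward the 2HG-producing NT line was scored as %Activity, normalised to DMSO and no-cell wells, from CellTiter-Glo luminescence after 48 hours' treatment.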
ELG1 DNA repair = blocks ELG1-dependent DNA repair in HEK293T cells; HEK293T ELG1-luciferase reporter, luminescence, 16 h; DNA damage induced by 5-fluorouridine; Potency, µM (top dose mostly 46.1 µM), hits mostly inhibitors; 330,000 tested, 2.3% active; also: nearly all actives have a fitted effect of over 55% in size
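Reporter activity after DNA damage by 5-fluorouridine is monitored. Compound-treated cells incubate 16 hr at 37 °C, then ONE-Glo is added for 30 min before luminescence reading.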
DT40 TDP1 CPT = growth inhibition of DT40 Tdp1-/-;hTDP1 cells with camptothecin (screen for TDP1 inhibitors); chicken DT40 Tdp1-/-;hTDP1 cells + 20 nM CPT, ATP luminescence, 48 h; Potency, µM (doses to about 46.2 µM), most hits filed as inhibitors; 420,000 tested, 12% active; AID 686979; also: nearly all actives have a fitted effect of over 55% in size
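Cell growth measured by CellTiter-Glo luminescence after a minimum 48 h, 37 C compound exposure with 20 nM CPT in Tdp1-knockout DT40 cells stably expressing hTDP1, seeded 400/well; qHTS titration format.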
TDP1 cell noCPT = qHTS for Inhibitors of human tyrosyl-DNA phosphodiesterase 1 (TDP1): qHTS in cells in absence of CPT; DT40 Tdp1-/- hTDP1 cells, no CPT, ATP luminescence, 48 h; Potency, µM (highest dose often 46.2 µM), usual class: inhibitors; 420,000 tested, 15% active; AID 686978, 2013; also: nearly all actives have a fitted effect of over 55% in size
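Seeded 400 DT40-hTDP1 cells/well (vehicle DMSO, no 20 nM CPT); pinned compounds; ≥48 hr at 37 °C; CellTiter-Glo luminescence as viability measure.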
HT1080 IDH1KD tx = toxicity to HT-1080 IDH1 knockdown cells (counter line); HT-1080 IDH1 knockdown viability, ATP luminescence, 48 h; Potency, µM (top dose mostly 46.1 µM), actives largely listed as cytotoxic; 360,000 tested, 2% active; AID 686971
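% activity derives from luminescence (CellTiter-Glo), normalised to DMSO and no-cell wells. HT-1080-IDH1KD cells, 750/well, had 48 h compound exposure at 37 °C.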
IL1B secr inh = blocks inflammasome-driven IL-1 beta release; THP-1 LPS/ATP IL-1B secretion, AlphaLISA, 16 h; active compounds read low; activity change, % at 57.5 µM; 360,000 tested, 4.7% active; AID 743279; in the data active = activity change below about -50%; inconclusive = mostly about -30% to -49%
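THP-1 cells pretreated 1 hr with compounds (up to 57.5 uM final), then stimulated with LPS (250 ng/mL final) plus ATP (1.25 mM final); secreted IL-1B measured by AlphaLISA after 16 hr, decreased signal indicating inhibition.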
A number is an active result; 0 = inactive; ? = inconclusive; - = not tested or not shown. Unless noted, calls follow the shape of the dose curve; as a rule, active = well fitted curve in the direction sought with a large enough effect; inconclusive = small, poorly fitted or top-dose-only effect, or another doubt; inactive = no such curve, though single readings can be large; an effect the other way counts as inactive or inconclusive.

SMILES	HT1080-NT tox	ELG1 DNA repair	DT40 TDP1 CPT	TDP1 cell noCPT	HT1080 IDH1KD tx	IL1B secr inh
O=C(NC1CCCC1)C1CCC(CNS(=O)(=O)c2ccccc2)CC1 (stereo unspecified)	0	0	0	0	0	0
Cc1ccc(-n2c3nc(=O)[nH]c(=O)c-3cc3c(C)nn(-c4ccccc4)c32)cc1Cl	-	-	0	0	-	-
CSc1nnc(-c2sc3cc(Cl)ccc3c2Cl)n1C	0	0	?	26µM	0	0
COc1cc(C(=O)OCC(=O)NCCN2C(=O)CSC2=O)ccc1OCc1c(C)noc1C	0	0	0	0	0	0
COC(=O)[C@]12CCCCC=C1N(Cc1ccccc1)C(=O)[C@H](CC(=O)NCCc1ccccc1OC)C2	0	-	?	?	0	0
CCN(CC)CCC(c1ccc2c(c1)OCO2)c1c(OC)cc(OC)c2ccc(=O)oc12 (stereo unspecified)	0	0	13µM	18.4µM	0	0
NC1=NC(c2ccc(Cl)cc2)C(C(=O)c2ccccc2)N1 (stereo unspecified)	18µM	?	?	12µM	15µM	0
COc1ccc(CN(C(=O)c2cccs2)c2ccccc2)cc1	0	0	0	?	0	?
COc1ccc(NC(=O)N(C)[C@H]2C[C@H]3c4[nH]c5ccc(-c6ccc(OC)cc6)cc5c4CCN3C(=O)[C@H]2[C@H](C)O)cc1	23µM	-	18µM	13µM	16µM	0
CCC(=O)c1ccc(N2CCN(C(=O)c3cccc(F)c3)CC2)c(F)c1	0	?	?	13µM	0	0
Cc1cccc(C)c1NC(=S)Nc1ccc(Cl)c(Cl)c1	0	0	?	?	0	0
Cc1nc2c(-c3ccc(F)cc3)cnn2c(N)c1-c1ccccc1	?	?	?	?	?	-73.4
